# Most compounds without a hit are left out; they make up all but 3% or so of the library.
# rTrxR1 inhibitor – qHTS Assay for Inhibitors of Mammalian Selenoprotein Thioredoxin Reductase 1 (TrxR1): qHTS; 390,000 tested, 1% active; AID 588453, 2011; recombinant rTrxR1, NADPH fluorescence consumption, selenite substrate; Potency, µM (doses to about 114 µM), usual class: inhibitors; also: nearly all actives have a fitted effect of over 65% in size
#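 Rat TrxR1 (90 nM in the dispensed reagent) was pre-reduced with 400 uM NADPH for 5 min at room temperature, then incubated with compound for 15 min. After 400 uM selenite was added, NADPH fluorescence (Ex 340/Em 450 nm) was followed for 8 min.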
# Nrf2 inh – Nrf2 qHTS screen for inhibitors. A549 ARE-Fluc reporter, luciferase luminescence, 18-24 h. Potency, µM (titrated, usually from 46 µM), hits mostly inhibitors. 360,000 tested, 2.1% active; also: nearly all actives have a fitted effect of over 60% in size
#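 Quantitative HTS in A549 cells stably bearing an antioxidant response element-firefly luciferase construct. Inhibition of Nrf2-driven transcription was scored by luminescence after 18-24 h of compound exposure at 37 °C.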
# TrxR1 substrate – qHTS Assay for Substrates of Mammalian Selenoprotein Thioredoxin Reductase 1 (TrxR1): qHTS; purified TrxR1 substrate turnover, NADPH consumption readout; Thioredoxin reductase 1, cytoplasmic (Rattus norvegicus), O89049; 390,000 tested, 0.01% active; Potency, µM (highest dose often 114 µM); AID 588456, 2011; also: nearly all actives have a fitted effect of over 50% in size
#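 Rat TrxR1, dispensed at 90 nM, was prereduced with 400 uM NADPH (final) for 5 min at ~22 deg C, then incubated with compound 15 min before 400 uM selenite. A first-read NADPH fluorescence drop versus no-compound background flagged substrates.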
# Nrf2 activator – qHTS of Nrf2 Activators. Potency, µM (series often up to 46.1 µM), usual class: activators. AID 624171, 2012. 410,000 tested, 0.31% active. AREc32 ARE-luciferase reporter (MCF7-derived line), luminescence, 24 h; also: nearly all actives have a fitted effect of over 65% in size
#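 Luminescent ARE reporter assay in AREc32_Fluc cells: overnight plating at 37 deg C, 24 hr compound incubation, Steady-Glo added, 30 min RT before reading.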
# A549 tox – Nrf2 qHTS screen for inhibitors: counterscreen for cytotoxicity; A549 ARE-Fluc cells, CellTiter-Fluor viability, 18-24 h; Potency, µM (doses to about 46 µM), hits mostly inhibitors; 390,000 tested, 0.16% active
#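 Cytotoxicity counterscreen: CellTiter-Fluor fluorescence was measured in A549 ARE_Fluc cells after 18-24 h of compound exposure in a concentration series. The subsequent BugLite luminescent read reports ARE-luciferase activity.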
# GALK inh – qHTS Assay for Inhibitors of Human Galactokinase (GALK) | P51570 | Purified GALK, Kinase-Glo residual ATP luminescence | Potency, µM (doses to about 57.5 µM), hits mostly inhibitors | 270,000 tested, 0.007% active
# Target sequence (P51570 whole entry, looked up): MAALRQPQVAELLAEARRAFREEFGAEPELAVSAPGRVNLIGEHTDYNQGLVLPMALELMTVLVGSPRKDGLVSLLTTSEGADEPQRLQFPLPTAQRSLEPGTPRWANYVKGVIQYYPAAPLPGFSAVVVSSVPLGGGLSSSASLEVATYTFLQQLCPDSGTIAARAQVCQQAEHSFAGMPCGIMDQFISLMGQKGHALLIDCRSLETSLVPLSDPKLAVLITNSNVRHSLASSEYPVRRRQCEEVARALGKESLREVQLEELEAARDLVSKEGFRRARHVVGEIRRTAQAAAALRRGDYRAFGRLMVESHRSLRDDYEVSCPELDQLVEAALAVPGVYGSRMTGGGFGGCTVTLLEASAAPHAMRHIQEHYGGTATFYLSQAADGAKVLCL
#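 Kinase-Glo Plus luminescence measured ATP left after a 1 h room-temperature reaction. The reaction used 5 nM GALK, 100 uM galactose and 35 uM ATP at pH 8.0 (20 mM HEPES, 5 mM MgCl2, 60 mM NaCl, 1 mM DTT, 0.01% BSA).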
# A number is an active result; i = inactive; ? = inconclusive; nt = no result given; [ ] = dose if it differs, or a comment. Calls follow the shape of the dose curve; as a rule, active = well fitted curve in the direction sought with a large enough effect; inconclusive = small, poorly fitted or top-dose-only effect, or another doubt; inactive = no such curve, though single readings can be large; an effect the other way counts as inactive or inconclusive.
SMILES,rTrxR1 inhibitor,Nrf2 inh,TrxR1 substrate,Nrf2 activator,A549 tox,GALK inh
C=CCOC(=O)C1=C(C)NC(SCC(=O)Nc2ccc(C)c(Cl)c2)=C(C#N)C1c1ccco1 (centres undefined),i,6.5µM,i,i,i,i
CCOC(=O)c1ccc(Nc2nc3ccccc3n3c(C)nnc23)cc1,i,?,i,i,i,nt
Cc1ccc(Cl)c2sc(NC(=O)CS(=O)(=O)c3ccc(Cl)cc3)nc12,i,nt,i,i,i,nt
Cc1ccc(S(=O)(=O)NCCSc2nnnn2-c2ccc(C(N)=O)cc2)cc1,i,i,i,i,i,i
COC(=O)C1=C(C)N=c2s/c(=C3\C(=O)Nc4ccccc43)c(=O)n2C1c1ccccc1 (centres undefined),nt,nt,nt,nt,nt,i
Cc1cc(C)c(Cc2c(C)nc3c(C(=O)NCc4ccco4)cnn3c2C)c(C)c1,i,18µM,i,i,?,i
Cc1cc(=O)c2ccc(C(F)(F)F)cc2[nH]1,i,i,i,i,i,i
COC(=O)c1ccc2c(c1)C(C)(C)C(/C=C/c1ccccc1O)=[N+]2C,79µM,nt,i,?,?,i
COc1ccc(NC(=O)C2CCCN(S(=O)(=O)c3ccc4c(c3)CC(C)N4C(C)=O)C2)cc1 (centres undefined),i,?,i,i,i,i
COc1cc(NS(=O)(=O)c2ccc(C)cc2C)cc(OC)c1OC,i,10µM,i,i,i,i
CC1Cc2ccccc2N1C(=O)CSc1nnc(-c2ccccc2)c(-c2ccccc2)n1 (centres undefined),i,23.1µM,i,i,i[1.84 µM],i
COc1ccc(CCNC(=O)CSc2nnnn2-c2ccc(OC)c(OC)c2)cc1OC,i,i,i,i,i,i
CN(CC(=O)Nc1ccc(F)cc1)C(=O)c1cccc(S(=O)(=O)N2CCN(c3ccc(F)cc3)CC2)c1,i,20.6µM,i,i,i,nt
Cc1ccc2[nH]c(=O)c(CN(CC3CCCO3)S(=O)(=O)c3c(C)ccc4nsnc34)cc2c1 (centres undefined),i,nt,i,i,i,i
O=[S+]([O-])(c1ccc2c(c1)OCCO2)N1CCN([S+](=O)([O-])c2c(F)cc(Br)cc2F)CC1,nt,i,nt,nt,i,nt
CC1=C(C#N)c2nc(N)c(C#N)c(C)c2/C1=C\c1ccc(C)cc1,nt,nt,nt,nt,nt,i
COC(=O)c1ccccc1NC(=O)CN(CCc1ccccc1)S(C)(=O)=O,i,?,i,i,i,i
CSc1nn(CC(=O)Nc2cc(C)ccc2C)c(N)c1S(=O)(=O)c1ccccc1,i,20.6µM,i,i,i,nt
Cc1cc(C(=O)COC(=O)c2ccccc2O)c(C)n1CC1CCCO1 (centres undefined),i,?,i,i,i,nt
Cc1nnc(NC(=O)C2CCN(C(=O)c3ccsc3)CC2)s1,i,i,i,nt,i,nt
COc1cccc(C(=O)Nc2ccc3nc(SCc4ccc(C)cc4)sc3c2)c1,i,?,i,i,i,nt
Cc1ccc(N2C(=O)CS(=O)(=O)C23C(=O)Nc2ccccc23)cc1C (centres undefined),i,i,i,i,i,nt
COc1ccc(C2/C=C\CN(C(=O)Nc3ccc(C(F)(F)F)cc3)CC(=O)N2Cc2ccc(F)cc2)cc1 (centres undefined),i,23.1µM,i,i,i,i
CC(C)(C)n1nnnc1C(c1ccc(C(F)(F)F)cc1)N(Cc1ccccc1)Cc1ccco1 (centres undefined),i,15µM,i,i,i,i
O=C(c1ccccc1)c1cccc(NC(=O)c2ccco2)c1,i,i,i,i,i,i
SMILES,rTrxR1 inhibitor,Nrf2 inh,TrxR1 substrate,Nrf2 activator,A549 tox,GALK inh
COc1ccc(NC(=O)/C(Cl)=C(/Cl)S(=O)Cc2ccc(Cl)cc2)cn1 (centres undefined),?,?,i,i[9.22 µM],21µM,i
CCOc1cc(/C=C2\CCCc3c2nc2ccccc2c3C(=O)O)ccc1OC,79.4µM,i,i,i,?,i
Cc1ccc(-c2cc(C(=O)N/N=C/C(Br)=C/c3ccccc3)n[nH]2)o1,i,?,i,20µM,i,i
CCOC(=O)COc1ccc2nsnc2c1Cl,i,nt,i,i,i,i
COCCn1c(=NC(=O)CCS(=O)(=O)c2ccccc2)sc2ccccc21,7.08µM,?,i,i,i,nt
Cc1ccc(C(=O)N2C(=S)C(c3ccc(F)cc3)=NC23CCN(C)CC3)cc1,20µM,?,i,i,i,i
O=C(O)CSCC(=O)Nc1ccc(C2CCCCC2)cc1,i,5.17µM,i,i,i,i
COc1cc(-c2nc3sccn3c2Nc2c(C)cccc2C)ccc1O,15.8µM,i,i,i,i,nt
OC(c1cccc(OCc2ccccc2)c1)c1nnc(-c2ccccc2)o1 (centres undefined),i,?,i,i,i,i
COc1ccc(OC)c(C2=Nn3c(nnc3-c3cccc(OC)c3OC)SC2)c1,nt,i,nt,nt,i,nt
COc1ccc(CNC(=S)NC2CCCC2)cc1,i,i,i,i[9.22 µM],i,i
CNCc1cc2ccc(C)cc2[nH]c1=O,25µM,i,i,i,i,i
CC(=O)CC[N+](C)(C)C,2.24µM,i,i,i,i,nt
CC(C)(C)NC(=O)C(=O)NNC(=O)c1cccc([N+](=O)[O-])c1,i,i,i,i,i,i
COc1ccc(-c2cc3nc(C)c(C)c(N4CCN(C(=O)c5ccoc5)CC4)n3n2)cc1,nt,nt,nt,i,nt,nt
C[C@H](CO)N1C[C@H](C)[C@@H](CN(C)CC2CCCCC2)Oc2c(NC(=O)CCC(F)(F)F)cccc2C1=O,i,18.4µM,i,i,i,nt
CN(C)c1ccc(-c2nc(-c3ccco3)no2)cc1[N+](=O)[O-],i,i,i,i,i,nt
O=S(=O)(NC(=S)NC1CCCCC1)c1ccccc1,3.2µM,i,i,i,i,i
COc1ccc(CCNC(=O)c2nn(C)c3c2CS(=O)(=O)c2ccccc2-3)c(OC)c1,i,23µM,i,i,i,i
CCc1ccc(NC(=O)C2CCCN(S(=O)(=O)c3ccc4c(c3)CC(C)N4C(C)=O)C2)cc1 (centres undefined),i,?,i,i,i,nt
CCc1nc(SCC(=O)Nc2cc(OC)ccc2OC)c2c(C)c(C)sc2n1,i,15µM,i,i,i,i
Cc1cc(C)n(-c2nc3ccccc3nc2Nc2cc(C(=O)O)ccc2C)n1,i,i,i,i,i,nt
Cc1ccc(CN(C)C(=O)c2cccc(S(=O)(=O)N3CCc4ccccc4C3)c2)o1,39.8µM,?,i,i,i,nt

# From PubChem
